According to PubChem BioAssay AID926 (National Center for Advancing Translational Sciences (NCATS), 2007):
“And” between values parts separate entries of the source, which are not always exact repeats. Identical values can stand only once. In all, about 73,000 compounds went through this assay and about 350 (0.48%) were called active. Not shown: some 17% with an inconclusive outcome. Calls follow the shape of the dose curve; as a rule, active = well fitted activation curve with a large enough effect in the main read-out, with a control signal flat (not every such curve was filed as active); inconclusive = small, poorly fitted or top-dose-only effect, or a change in a side signal; inactive = no such curve, though single readings can be large or run the other way; reference of the percent scale not stated here. For the sample, actives were picked, then their nearest neighbours and some compounds at random.

Experiments:
[1] = qHTS Assay for Agonists of the Thyroid Stimulating Hormone Receptor; settings: HEK293-CNG-TSHR cells, membrane potential dye, cAMP; measured here: parental cells max response
Text: (§1) NIH Chemical Genomics Center [NCGC]
(§2) NIH Molecular Libraries Screening Centers Network [MLSCN]
(§3) PI Name: Dr. Marvin Gershengorn, NIH
(§4) Thyroid Stimulating Hormone Receptor
(§5) TSH is an alpha/beta heterodimeric glycoprotein hormone secreted from the anterior pituitary gland which belongs to the glycoprotein hormone family. The actions of TSH are mediated by a seven-transmembrane receptor, which upon TSH binding couples preferentially to the G-alpha (s) protein (Gs), resulting in activation of adenylate cyclase and increase in cyclic adenosine 3', 5' monophosphate (cAMP). The TSH receptor (THSR) is mainly expressed in thyroid follicular cells and regulates their growth and function. Recombinant TSH is used to activate TSHR in patients with thyroid cancer receiving thyroid hormone suppression therapy and to screen for residual tumor after surgery, but it is expensive and must be administered intramuscularly. An orally active small molecule TSHR agonist would serve as an invaluable research tool for studying TSHR pharmacology and physiology, and would have multiple advantages in therapeutic settings. However, no selective small molecule agonist of the TSH receptor exists, and no small molecule screen for TSHR agonists has ever been reported.
(§6) This cell based assay utilized a cyclic nucleotide gated ion channel (CNG) as a biosensor for cAMP induction by potential TSHR agonists.
(§7) HEK 293 cells stably expressing the TSHR as well as a modified CNG were purchased from BD biosciences. Stimulation of cAMP production causes the CNG to open and subsequent membrane depolarization to occur. A fluorescent membrane potential dye (BD biosciences) was utilized to detect cAMP stimulation in TSHR cells.
(§8) The cells were maintained in DMEM medium (Invitrogen) containing 10 % FBS (Hyclone), 100 units/ml Penicillin, 100 ug/ml Streptomycin (Invitrogen), and 250 ug/ml Geneticin (Invitrogen) and 1 ug/ml Puromycin (Invitrogen) at 37C in 5% CO2. HEK 293 cells expressing CNG but without TSHR (parental cells) were used in concert to control for compounds signaling through endogenous receptors and targets of HEK 293 cells.
(§9) NCGC Assay Protocol Summary:
(§10) High Throughput Screening. Freshly passaged cells (TSHR or parental) were dispensed into 1536-well assay plates at 4 ul/well in DMEM containing phenol red (Invitrogen), 10% FCS (Hyclone), and 100 units/ml Penicillin, 100 ug/ml Streptomycin (Invitrogen) and incubated at 37 C with 5% CO2 for 20 to 36 hrs before the robotic screening. The screen was initiated by addition of 4 ul/well membrane potential dye containing 100 uM RO 20-1724 (Sigma Aldrich), followed by 60 min incubation at room temperature to allow for dye equilibration across the cell membrane. 23 nl/well compound or control was then added to the assay plates, which were incubated for additional 30 min before reading a Envision fluorescence plate reader (Perkin Elmer) in bottom-read mode for fluorescence intensity (emission at 590 nm).
(§11) Keywords: Thyroid-stimulating hormone TSH, TSHR, TSHR agonist, quantitative high throughput screening, qHTS, HTS, probe identification, CNG, cAMP, cyclic nucleotide gated ion channel PubChem

[2] = target: Thyrotropin receptor (Homo sapiens) (UniProt P16473); assay: as above; settings: HEK293-CNG-TSHR cells (CNG channel as cAMP sensor), membrane potential dye, cAMP; series mostly up to 57.1 µM
Sequence of Thyrotropin receptor (Homo sapiens) (P16473 whole entry, looked up): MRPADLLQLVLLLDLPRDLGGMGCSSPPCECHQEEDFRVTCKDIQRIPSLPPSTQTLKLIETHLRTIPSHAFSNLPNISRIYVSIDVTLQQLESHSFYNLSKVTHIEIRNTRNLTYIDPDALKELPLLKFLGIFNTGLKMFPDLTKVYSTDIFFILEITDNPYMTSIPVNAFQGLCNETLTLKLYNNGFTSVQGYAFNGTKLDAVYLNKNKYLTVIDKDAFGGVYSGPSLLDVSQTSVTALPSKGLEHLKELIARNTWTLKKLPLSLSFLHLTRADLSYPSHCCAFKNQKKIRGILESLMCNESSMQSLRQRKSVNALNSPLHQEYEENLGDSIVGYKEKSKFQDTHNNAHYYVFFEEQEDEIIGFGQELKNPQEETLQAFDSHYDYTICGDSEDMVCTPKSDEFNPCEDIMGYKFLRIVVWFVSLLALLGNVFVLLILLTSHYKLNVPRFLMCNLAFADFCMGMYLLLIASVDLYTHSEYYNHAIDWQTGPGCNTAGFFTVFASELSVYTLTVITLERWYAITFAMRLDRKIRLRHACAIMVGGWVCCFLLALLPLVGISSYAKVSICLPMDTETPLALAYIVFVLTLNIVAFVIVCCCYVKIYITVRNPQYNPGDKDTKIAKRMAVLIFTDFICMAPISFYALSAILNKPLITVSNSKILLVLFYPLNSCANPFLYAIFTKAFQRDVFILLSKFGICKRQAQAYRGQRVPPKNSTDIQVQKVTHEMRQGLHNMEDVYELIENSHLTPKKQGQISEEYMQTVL
Text: as §1, §2, §3, §4, §5, §6, §7, §8, §9, §10, §11
Potency is read from the fitted curve at half-maximal effect.

SMILES | activation [1] | Potency [2] | activation [2]
C[C@@H]1/C=C\CC(=O)OC[C@H]2O[C@@H](C=C[C@@H]2O)[C@H](C)/C=C\CC(=O)OC[C@H]2O[C@H]1C=C[C@@H]2O | -6.65% |  | -3.42% [at 11.4 µM] (inactive)
COc1ccc(-c2cc(C(=O)NC(C(=O)O)C(C)C)c(C)o2)cc1OC (stereo unspecified) | 6.63% | inactive | 
BrC1C(Br)C(Br)C(Br)C(Br)C1Br (stereo unspecified) | 2.31% | inactive | 
Cc1cccc(C(=O)O)c1[N+](=O)[O-] | 15% | inactive | 
COc1ccc(C[C@H](N)C(=O)N[C@@H]2[C@H](O)[C@H](n3cnc4c(N(C)C)ncnc43)O[C@@H]2CO)cc1 | -1.32% | inactive | 
COC(=O)C(C(=O)OC)[C@@H]1CCCC(=O)C1 | 4.23% |  | -9.31% [at 11.4 µM] (inactive)
CCOc1cc(/C=N/O)cc(Br)c1OC | 15% |  | 4.51% [at 11.4 µM] (inactive)
O=C(C1CCN(CC2CCCCC2)CC1)N1CCCC1 | 16.6% | inactive | 
CCc1ccc(-c2nnn(Cc3nn[nH]n3)n2)cc1 | 16% | inactive | 
COc1ccc2c(c1)C=CC1(O2)N(CCO)c2ccccc2C1(C)C (stereo unspecified) | 16.4% | 15.8 µM (active) | 
CC1CCN(C(=O)CSc2ccc3nnc(-c4cccc(F)c4)n3n2)CC1 | 0.67% | inactive | 
CCOc1ccccc1C1NC(=O)NC(C)=C1C(=O)OCc1ccco1 (stereo unspecified) | 0.325% | inactive | 
CC(C)CN1CCc2nc(-c3ccccc3)c3c(c2C1)COC(C)C3 (stereo unspecified) | -2.08% |  | -2.84% [at 11.4 µM] (inactive)
CC(C)N(C(=O)Cn1c(SCC(=O)N2CCN(c3ccccc3)CC2)nc2ccccc21)C(C)C | 11.2% | inactive | 
O=C(CC1(O)C(=O)N(CN2CCOCC2)c2ccccc21)c1ccccc1 (stereo unspecified) | 1.28% | inactive | 
CC(C)[C@@H](OCc1ccccc1)[C@H](C)/C=N\OC[C@@H](C)[C@H](OCc1ccccc1)C(C)C | 2.03% |  | 1.85% [at 11.4 µM] (inactive)
Cc1cccc2c1N(CC(=O)OC(C)C)C(=O)C2=O | -9.41% |  | -2.45% [at 11.4 µM] (inactive)
CCn1cc(NC(=O)Nc2ccc(OC)c(OC)c2)c(C(N)=O)n1 | 0.163% | inactive | 
CC(C)CO/N=C1/C[C@@H](O)[C@@H](O)[C@@H]2[C@@H]3C(=O)N(C[C@@H]4CCCO4)C(=O)[C@H]3CC[C@@H]12 | 4.27% |  | -4.09% [at 11.4 µM] (inactive)
OC(COc1cccc(OCC(O)CN2CCCC2)c1)CN1CCCC1 (stereo unspecified) | -1.83% |  | -1.13% [at 11.4 µM] (inactive)
COc1ccc(-c2n[nH]c(C)c2-c2ccc(OC)c(OC)c2)c(O)c1 | 11.3% | 5.01 µM (active) | 
COc1ccc(OC)c(NC(=O)CC(Cc2ccccc2OC)C(=O)O)c1 (stereo unspecified) | 9.66% | inactive | 
CCC1C(C#N)=C(SC)NC2=C1C(=O)CC(C)(C)C2 (stereo unspecified) | 9.37% |  | 4.61% [at 11.4 µM] (inactive)
CC(c1ccccc1)n1c(NCCCn2ccnc2)nc2c1c(=O)[nH]c(=O)n2C (stereo unspecified) | 2.43% | inactive | 

SMILES | activation [1] | Potency [2] | activation [2]
COc1ccc(S(=O)(=O)Nc2ccc(S(=O)(=O)N3CCCCC3)cc2)cc1OC | -4.42% | inactive | 
O=C(COC(=O)CCC(=O)c1cccs1)NCc1ccco1 | 10.5% | inactive | 
CC(Cc1ccccc1)C(=O)N(C)Cc1ccccc1 (stereo unspecified) | 16.5% | inactive | 
CCOC(=O)N/N=C1/C[C@@H](O)[C@@H](O)[C@@H]2[C@@H]3C(=O)N(CC)C(=O)[C@H]3CC[C@H]12 | 2.56% |  | 5.56% [at 11.4 µM] (inactive)
Cc1cc2nc3c(=O)[nH]c(=O)nc-3n(C[C@H](O)[C@H](O)[C@H](O)CO)c2cc1C | 35.7% | inactive | 
O=C(CCCn1c(=O)oc2ccccc21)Nc1cccnc1 | -4.73% | inactive | 
Cc1noc(C)c1-c1nc(Nc2ccccc2)c2ccccc2n1 | -3.31% | inactive | 
CCc1ccccc1NC(=O)c1cccs1 | -1.56% | inactive | 
O=C1OC(NC(=O)c2ccccc2)C(N2CCOCC2)=C1Cl (stereo unspecified) | 4.11% | inactive | 
O=C(O)c1cc(S(=O)(=O)N2CCCCCC2)c(Cl)cc1Cl | 9.56% |  | 12.9% [at 11.4 µM] (inactive)
CNC(=O)C1(C)C=CC2(CCCCC2)N1C(C)=O (stereo unspecified) | 9.38% | inactive | 
O=C(CCn1c(=O)oc2ccccc21)Nc1ccon1 | 5.04% | inactive | 
CCc1ccccc1N(CC(=O)NCCSCc1ccco1)S(C)(=O)=O | 6.61% |  | 16.8% [at 11.4 µM] (inactive)
COC(=O)C1=C(C)N(Cc2ccccc2)C2=C3C(=O)N(c4ccccc4)C(=O)C3[C@@](O)(C(=O)OC)C(=O)N2C1c1ccccc1 (stereo partly specified) | 9.18% and 2.67% |  | -0.785% [at 11.4 µM] (inactive) and 7.43% [at 11.4 µM] (inactive)
CC1CN(c2cc(=O)n(Cc3ccc(F)cc3)c(=O)[nH]2)CC(C)O1 (stereo unspecified) | 3.44% | inactive | 
Cc1nnc(NC(=O)CCC(=O)N2CCC(C)CC2)s1 | 5.36% | inactive | 
Cc1cccc(NC(=O)CSC(N)=O)c1C | -24.7% | inactive | 
CCOC(=O)c1cnc(-n2nc(C)cc2C)nc1Nc1cccc(C(C)=O)c1 | 16.9% | inactive | 
CCOC(=O)c1cnc(-n2nc(C)cc2C)nc1-n1nc(C)cc1C | 1.88% | 3.16 µM (active) | 
CC(C)(C)[Si](OCC[C@@H]1C[C@@]1(C)[C@@H](NP(=O)(c1ccccc1)c1ccccc1)c1ccccc1)(c1ccccc1)c1ccccc1 | 13.3% | inactive | 
C/C(CCN1CCCCc2nc(C)c(C)cc21)=N\O[C@@H](C)c1cn([C@@H]2COC[C@@H]2O)nn1 | 6.27% |  | 4.59% [at 11.4 µM] (inactive)
O=C(Cn1cc2c(n1)CCCCC2)NCCN1CCOCC1 | 1.85% | inactive | 
C/C(CCN1CCc2nc(-c3ccccc3)c(-c3ccccc3)cc2C1)=N\O[C@@H](C)c1cn([C@@H]2COC[C@@H]2O)nn1 | 0.56% |  | 6.46% [at 11.4 µM] (inactive)
O=C(CN1C(=O)NC2(CCCCC2)C1=O)NCCC1=CCCCC1 | 3.28% | 12.6 µM (active) | 
